Entries with a potency or affinity are not part of this list. The source made the active and inactive calls.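 The calls were made as follows: active = potentiation or inhibition of the KCNQ1 potassium channel at some dose, with a concentration-response curve obtained; inactive = no effect at any dose, or no curve obtained.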

The target in this test is Potassium voltage-gated channel subfamily KQT member 1 (Homo sapiens) (UniProt P51787). Kind of test: KCNQ1 channel current modulation by KCNQ2 openers, dose response, selectivity assay for KCNQ2 activator project, automated patch clamp, KCNQ1-CHO cells (AID 493044). The note with it: automated patch clamp current (IonWorks); series mostly up to 30 µM.
Sequence of Potassium voltage-gated channel subfamily KQT member 1 (Homo sapiens) (P51787 whole entry, looked up): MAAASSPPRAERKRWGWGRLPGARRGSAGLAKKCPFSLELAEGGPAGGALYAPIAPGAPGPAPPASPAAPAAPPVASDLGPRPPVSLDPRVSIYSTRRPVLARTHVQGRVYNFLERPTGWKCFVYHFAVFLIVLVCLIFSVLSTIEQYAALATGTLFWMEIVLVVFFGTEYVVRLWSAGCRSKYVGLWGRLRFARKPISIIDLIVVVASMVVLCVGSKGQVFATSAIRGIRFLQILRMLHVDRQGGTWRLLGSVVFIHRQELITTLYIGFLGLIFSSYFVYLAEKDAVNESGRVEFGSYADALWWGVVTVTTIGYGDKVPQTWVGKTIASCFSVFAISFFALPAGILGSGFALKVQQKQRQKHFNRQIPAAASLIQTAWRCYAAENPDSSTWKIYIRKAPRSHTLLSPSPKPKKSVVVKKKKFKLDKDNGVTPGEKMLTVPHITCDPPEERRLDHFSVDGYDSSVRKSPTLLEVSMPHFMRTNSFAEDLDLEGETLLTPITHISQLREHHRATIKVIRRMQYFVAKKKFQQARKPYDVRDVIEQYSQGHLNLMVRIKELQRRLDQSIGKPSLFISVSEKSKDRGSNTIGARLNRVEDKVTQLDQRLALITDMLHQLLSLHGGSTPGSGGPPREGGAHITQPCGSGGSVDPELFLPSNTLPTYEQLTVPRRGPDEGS
For `Cc1cccc(C)c1NC(=O)C1CC2CCC1C2` (centres undefined), the call was inactive.

`Cc1cc(C)c(NC(=O)C2CC3CCC2C3)c(C)c1` (centres undefined): the outcome was inactive. The same measure for `CCCCC(=O)Nc1c(C)cc(C)cc1Cl`: “inactive”; for `Cc1cc(C)c(NC(=O)CC(C)(C)C)c(Cl)c1`: “inactive”.

For the origin of these results see PubChem BioAssay AID493044 (Johns Hopkins Ion Channel Center, 2011).
